“And” between values parts separate entries of the source, which are not always exact repeats. Identical values can stand only once. The panel holds about 83,000 compounds, 20% with a hit somewhere; the sample as a whole holds those more often.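 Treatment: one concentration, 48 hours, 96-well format. Scoring: percent growth, with anything below 10 considered active.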 Unmarked numbers belong to inactive results. The source made the active and inactive calls.
Assays:
Assay in all cases: NCI-60 one-dose screen, 48 h (100 = growth as untreated, 0 = no growth, -100 = all killed)
Conditions in all cases: 10 µM unless noted
SR leukemia = system: SR leukemia
RPMI-8226 leukemia = system: RPMI-8226 leukemia
OVCAR-8 ovarian = system: OVCAR-8 ovarian
OVCAR-5 ovarian = system: OVCAR-5 ovarian
OVCAR-4 ovarian = system: OVCAR-4 ovarian
SK-OV-3 ovarian = system: SK-OV-3 ovarian
IGROV1 ovarian = system: IGROV1 ovarian
OVCAR-3 ovarian = system: OVCAR-3 ovarian
HS 578T breast = system: HS 578T breast
NCI/ADR-RES ovarian = system: NCI/ADR-RES ovarian

SMILES | growth (SR leukemia) | growth (RPMI-8226 leukemia) | growth (OVCAR-8 ovarian) | growth (OVCAR-5 ovarian) | growth (OVCAR-4 ovarian) | growth (SK-OV-3 ovarian) | growth (IGROV1 ovarian) | growth (OVCAR-3 ovarian) | growth (HS 578T breast) | growth (NCI/ADR-RES ovarian)
CCNC1=CC(=O)c2ncccc2C1=O | 50.9% | 66.4% | 51.9% | -53.7% (active) | 47.1% | 73.5% | 63.2% | 1.49% (active) | -15.9% (active) | 56%
COc1ccc2oc3c(ccc[n+]3C)c(=O)c2c1 | 119% | 104% | 96.5% | 98.9% | 108% | 99.7% | 108% | 109% | 99.8% | 108%
COc1cc(NCCCCCNC(C)C)c2ncccc2c1 | 82.8% and 133% | 107% and 98.1% | 104% and 89.6% | 95.2% and 86.9% | 44.4% and 45.7% | 84.3% | 90.3% and 60.4% | 92% | 83.5% | 91.5% and 93.7%
CCOP(=O)(OCC)/C(C#N)=C/c1c(C)[nH]c2ccccc12 | 94.8% | 88.8% | 94.8% | 103% | 41% | 100% | 105% | 105% | 90.8% | 97.9%
C#CCOC(=O)C(N)CS (stereo not drawn) | 102% | 102% | 110% | 79.9% | 101% | 101% | 104% | 103% | 137% | 102%
CCOC(=O)c1ccc(N2C(=O)C(Cl)(c3ccccc3)C2c2ccco2)cc1 (stereo not drawn) | 76.1% | 43% | 90.2% | 98.2% | 90.4% | 104% | 99.1% | 78.8% | 69.6% | 91.3%
CCNCc1ccccc1 | 97.5% | 119% | 100% | 98.5% | 114% | 97.5% | 106% | 102% |  | 102%
CSc1nc(N)c(N)c(N)n1 | 90.8% | 102% | 103% | 120% | 103% | 81.3% | 108% | 113% | 111% | 110%
CC(NC(=O)CCl)c1ccccc1 (stereo not drawn) | 99.2% | 107% | 105% | 109% | 98.7% | 102% | 104% | 102% | 92.5% | 104%
O=C(O)C#Cc1ccc(Cl)cc1 | 100% | 106% | 97.6% | 102% | 97.5% | 92.5% | 98.3% | 110% |  | 108%
O=[N+]([O-])c1ccc(N2CCN=N2)cc1 | 78.6% | 92.7% | 88% | 87.7% | 95.9% | 89.6% | 96.1% | 99.8% | 101% | 100%
COc1ccc([N+](=O)[O-])cc1OC | 89.4% and 108% | 106% | 89.6% and 94.5% | 101% and 98.3% | 104% | 114% and 119% | 111% and 109% | 113% and 114% | 112% and 132% | 102% and 104%

— PubChem BioAssay (NCI)
